Inconclusive results are not listed. More than one record can exist for a structure, and the calls need not agree. Active and inactive are the calls of the source. Calls come from the whole dose curve; as a rule, active = well fitted inhibition curve with a large enough effect; inconclusive = small, poorly fitted or top-dose-only effect; inactive = flat fitted curve, though single readings scatter.
test: qHTS for Inhibitors of Plasmodium falciparum (7G8) proliferation (AID 504316); note: nearly all actives have a fitted effect of over 65% in size;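 for activity change, negative = inhibition: 0% = DMSO vehicle and -100% = 0.29 µM artemisinin full kill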; settings: P. falciparum 7G8 in erythrocytes, SYBR Green DNA, 72 h; series mostly up to 6.7 µM; activity change, negative = inhibition: at the top concentration
In short: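 Parasite growth measured as SYBR Green DNA fluorescence (ex 485, em 535 nm) after overnight lysis following 72 h culture at 37 °C, 0.3% parasitemia, 2.5% hematocrit. Values normalized against DMSO and 0.29 uM artemisinin controls, with plate-stack correction.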
Potency is the fitted concentration of half-maximal effect.

Row | SMILES | activity change, negative = inhibition | Potency
1 | CC=COC(=O)N[C@@H](c1ccccc1)[C@]1(C(C)=O)CCOC1=O | -4.93% (inactive) | –
2 | COc1cc2c(cc1OC)[C@@H]1O[C@](c3ccsc3)(C2)Oc2cc(-c3ccccc3)oc(=O)c21 | – | 1.9 µM (active) and inactive
3 | CCOC(=O)CN1C(=O)[C@]2(O[C@H](C)CC3=CCCC32)c2c(Br)cccc21 (some centres undefined) | -5.38% (inactive) | –
4 | C[C@H](ON=C1[C@H]2CCn3c(=O)n(-c4ccccc4)c(=O)n3[C@@H]2[C@H](O)[C@@H]2O[C@H]12)c1cn([C@H](CO)Cc2ccccc2)nn1 | 4.43% (inactive) | –
5 | C=CCOC(=O)C(C(C)=O)[C@@H](NC(=O)OC)c1cccs1 (some centres undefined) | 6.75% (inactive) | –
6 | Cc1cc(O)cc(O)c1C(=O)OC1(C)C(=O)C=C2C=C(C=CC(=O)O)OC=C2C1=O (centres undefined) | 11.3% (inactive) | –
7 | COC(=O)C(C(C)=O)[C@@H](NC(=O)NCc1ccccc1)c1ccccc1 (some centres undefined) | 10.9% (inactive) | –
8 | CCN1C(=O)N(S(=O)(=O)c2ccc(C)cc2)C(c2ccccc2)C(C(=O)OC)=C1C (centres undefined) | -5.77% (inactive) | –
9 | Cc1cc(C)cc(CO[C@H]2C=C[C@@H](c3ccccc3)O[C@H]2CO)c1 | -2.23% (inactive) | –
10 | CCCCc1cc2c(cn1)=C(OC(=O)CCC(=O)OC)C(C)(OC(=O)CC)C(=O)C=2 (centres undefined) | – | 1.69 µM (active)
11 | CC(=O)OC[C@H]1O[C@H](CC=NOC[C@@H](O)[C@H]2O[C@@H]3OC(C)(C)O[C@H]3[C@@H]2O)C=C[C@H]1OC(C)=O | 3.62% (inactive) | –
12 | CCN1C(=O)NC(c2ccc(Br)cc2)C(C(C)=O)=C1C (centres undefined) | 2.04% (inactive) | –
13 | N#CCCN(CC#Cc1ccccc1)OCc1ccccc1 | 0.128% (inactive) | –
14 | COC(=O)NC(C=Cc1ccccc1)C(C(C)=O)C(=O)OC (centres undefined) | -17.7% (inactive) | –

From PubChem BioAssay (NCATS)
